Out of some 4,900 compounds screened, about 2,100 (43%) were called active.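 Rule for the calls: active = thallium signal inhibited by more than 5 SD of the compound-free buffer control wells, on both duplicate plates; inactive = the rest.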 The set was probably picked from earlier hits. The list is a sample of the results.
biological target: Potassium channel subfamily K member 9 (Homo sapiens) (UniProt Q9NPC2); assay: KCNK9 potassium channel inhibitors, confirmation, HEK293 cells, thallium flux, duplicate (AID 492992); details: FluxOR thallium flux fluorescence, at 10 µM; hits give high values;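 for inhibition: 0% = assay buffer control wells without compound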
Sequence (Q9NPC2 whole entry, looked up): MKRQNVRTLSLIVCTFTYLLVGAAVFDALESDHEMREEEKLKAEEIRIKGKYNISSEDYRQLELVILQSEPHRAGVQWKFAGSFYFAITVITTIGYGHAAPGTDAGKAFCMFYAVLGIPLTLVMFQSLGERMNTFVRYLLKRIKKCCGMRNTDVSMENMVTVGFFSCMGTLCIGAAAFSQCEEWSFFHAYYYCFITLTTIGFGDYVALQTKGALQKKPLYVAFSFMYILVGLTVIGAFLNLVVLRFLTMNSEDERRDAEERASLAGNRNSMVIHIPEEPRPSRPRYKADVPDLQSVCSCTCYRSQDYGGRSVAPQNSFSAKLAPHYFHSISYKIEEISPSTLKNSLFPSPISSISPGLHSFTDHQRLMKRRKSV

SMILES	inhibition
Cc1ccc(C(=O)c2c(NC(=O)c3ccncc3)sc3c2CCCC3)cc1	inactive
O=C(COc1ccc(Cl)cc1Cl)N/N=C/c1ccccn1	47% (active)
O=C(N/N=C/c1ccccn1)c1cccc(NC(=O)c2ccc(Cl)cc2)c1	48% (active)
CC(C)(C)NC(=O)NC(=O)CN1CCC(Cc2ccccc2)CC1	inactive
CCCSc1nc(NCc2ccco2)c2c3c(sc2n1)COC(C)(CC)C3 (centres undefined)	40% (active)
COc1ccc([N+](=O)[O-])cc1-c1nc2ccccc2nc1-c1ccccc1	inactive
Cc1cc2ccccn2c1C(=O)c1cccc(F)c1	inactive
O=C(CSCc1ccc(Cl)cc1)N1CCN(Cc2ccc3c(c2)OCO3)CC1	inactive
Cn1nc(-c2ccccc2)c(CSc2cccc(Cl)c2)c1Cl	34.5% (active)
CCOc1ccc(C2c3[nH]c4ccccc4c3CCN2Cc2cccn2-c2ncccn2)cc1 (centres undefined)	35% (active)
Cc1ccc(Cn2ccc(NC(=O)c3cc(C(C)C)on3)n2)cc1	inactive
COc1cccc(COC(=O)C2CCN(S(=O)(=O)c3ccc(Cl)cc3)CC2)c1OC	inactive
COc1ccc(C(=O)Nc2ccccc2C(=O)N/N=C/c2ccccc2OC)cc1	36.5% (active)
Cc1ccc(OS(=O)(=O)c2ccc(-c3csc(C)n3)s2)c(C)c1	inactive
CCOC(=O)C1=C(C)Nc2sc(C(=O)c3ccc(Br)cc3)c(N)c2C1c1ccc(C(=O)OC)cc1 (centres undefined)	31% (active)
CCCCCn1c(=O)c(C(=O)OCC)c(Cl)c2ccccc21	45.5% (active)
COC(=O)Cn1cnc2scc(-c3ccc(C)c(C)c3)c2c1=O	inactive
CN(c1ccccc1)S(=O)(=O)c1cccc(NC(=O)Cc2c(F)cccc2Cl)c1	67.5% (active)
Cc1csc(Nc2ccc(Cl)cc2)[n+]1-c1ccc(Cl)cc1	inactive
O=C(NCCc1ccccc1)c1ccc2c(c1)N(Cc1ccccc1)CCS2	inactive
COc1ccc(C2Nc3ccccc3C(=O)N2Cc2ccccc2)cc1Cn1nnc2ccccc21 (centres undefined)	inactive
Cc1nc(N2CCN(c3ccccn3)CC2)c2c(C)c(C(=O)Nc3ccc(F)c(Cl)c3)sc2n1	48.5% (active)
COc1ccccc1N1CCN(c2ncnc3sc(C)c(-c4ccccc4)c23)CC1	56% (active)
Cc1ncoc1C(=O)N1CCCC(C(=O)c2ccc3c4c(cccc24)CC3)C1 (centres undefined)	inactive
Fc1ccc(Cn2nnnc2C(c2cccs2)N2CCCCCC2)cc1 (centres undefined)	49% (active)

SMILES	inhibition
Brc1ccc(C2CC(c3ccccc3)=Nc3ccccc3N2)cc1 (centres undefined)	61.5% (active)
CN(C)c1ccc(C(CNC(=O)c2ccc(F)cc2)c2c[nH]c3ccccc23)cc1 (centres undefined)	inactive
Cc1nn(CC(=O)Nc2nc3ccccc3s2)c(C)c1[N+](=O)[O-]	48% (active)
CCCC(=O)n1nc(NCc2ccc(OC)cc2)nc1NCc1ccc(OC)cc1	inactive
CC(C)N(C(=O)CSc1nc(COc2ccccc2)nc2ccccc12)C(C)C	76.5% (active)
Cc1ccc(NC2CCCN(C(=O)CCC3(C)CC3)C2)cc1C (centres undefined)	inactive
COc1ccc(CCNC(=O)c2ccccc2OCc2ccccc2)cc1	64% (active)
CCCCCCCCCCOC(=O)Cn1c(COc2ccc(C)cc2)[n+](C)c2ccccc21	65% (active)
CCC1(C)Cc2c(sc3[nH]c(=S)n(Cc4ccccc4)c(=O)c23)CO1 (centres undefined)	inactive
COc1ccccc1C(c1nnnn1C(C)(C)C)N1CCN(Cc2ccccc2)CC1 (centres undefined)	76% (active)
CC1(C)CC(N2CCN(C(c3ccccc3)c3ccccc3)CC2)=CC(=[N+]2CCCCC2)C1	68% (active)
Cc1cc(C)cc(OCC(=O)Nc2cc(NC(=O)COc3cc(C)cc(C)c3)cc(C(=O)O)c2)c1	inactive
Fc1cccc(Cl)c1CSc1ccc(-c2ccco2)nn1	67% (active)
O=C1/C(=C/c2ccc(F)cc2)SC(=S)N1NS(=O)(=O)c1ccccc1	inactive
CCOC(=O)Cc1cc(=O)[nH]c(=O)[nH]1	25% (active)
O=C(Nc1ccccc1[N+](=O)[O-])C1C(c2ccccc2)=C1c1ccccc1	40% (active)
O=C(COC(=O)c1ccccc1)Nc1ccccc1Sc1ccccc1	35% (active)
CN(CCOc1ccccc1)C(=O)c1cc(COc2c(F)cccc2F)on1	inactive
O=C1c2ccccc2S(=O)(=O)N1CC(O)Cn1c2ccccc2c2ccccc21 (centres undefined)	28% (active)
Cc1cccc(N2CCN(C(=O)c3cccc(S(=O)(=O)N4CCc5ccccc5C4)c3)CC2C)c1 (centres undefined)	inactive
CCOc1ccc(C(C)C)cc1S(=O)(=O)n1nc(C)cc1C	33% (active)
CCC1=NN(C(=O)Cc2ccc([N+](=O)[O-])cc2)C(O)(c2ccc(Br)cc2)C1 (centres undefined)	65% (active)
COC(=O)C1=C(Nc2ccc(C)cc2)C=C(C)C(C(=O)OC)C1c1ccc(F)cc1 (centres undefined)	36% (active)
Cc1cccc(NC(=O)c2sc3nc4c(c(-c5ccco5)c3c2N)CCC4)c1	58.5% (active)
CCC(c1nnnn1Cc1ccco1)N(CCc1ccccc1)Cc1cc2cccc(C)c2[nH]c1=O (centres undefined)	47% (active)

SMILES	inhibition
O=C(Nc1ccc(S(=O)(=O)N2CCCCC2)cc1)C1CCN(C(=O)c2ccc(F)cc2)CC1	inactive
O=C(NC(=S)Nc1ccccc1C(=O)O)c1ccc(-c2ccc(Br)cc2)o1	inactive
Cc1ccc(C2=Nc3c(ccc4ccccc34)C(c3ccncc3)=NN2)cc1	68.5% (active)
CCOC(=O)C(C)n1cnc2scc(-c3ccc(C)c(C)c3)c2c1=O (centres undefined)	inactive
CCc1cccc(C)c1N(C(=O)Cn1c(CO)nc2ccccc21)C(C)COC (centres undefined)	37.5% (active)
CCOC(=O)c1c(NC(=O)CSc2cn(CC)c3ccccc23)sc2c1CCC2	inactive
COc1ccc(CCNc2ncnc3c2nnn3Cc2ccccc2)cc1	inactive
COc1cccc(C(=O)NCCSc2ccc(Br)cc2)c1	inactive
O=C(/C=C/NNC(=O)c1cccc(Br)c1)c1ccccc1	60% (active)
CCC/C=C(\CCC)C(NC(=O)Cc1ccccc1)c1ccc(C(=O)OC)cc1 (centres undefined)	67% (active)
CC1CCN(C(=O)c2ccc(CSc3ccc(Cl)cc3)cc2)CC1	inactive
COc1cc(Cl)c(S(=O)(=O)N2CCN(Cc3ccc4c(c3)OCO4)CC2)cc1Cl	inactive
Cc1ccc(OCc2cc(C(=O)N(C)CCc3ccccc3)no2)cc1C	inactive
O=C(CC(NC(=O)c1ccccc1)c1ccccc1)Nc1ccc(F)c(F)c1 (centres undefined)	inactive
Cc1ccc(C(=O)c2c(NC(=O)c3ccccc3)sc(C)c2C)cc1	inactive
Cc1[nH]c2ccccc2c1CCN(Cc1cccs1)C(=S)NC(C)(C)C	inactive
CCc1nnc(NS(=O)(=O)c2ccc(NC(=S)NC(=O)/C=C/c3cccs3)cc2)s1	inactive
CC1CCN(C(=S)c2ccc(-c3ccc(Cl)cc3Cl)o2)CC1	inactive
Cc1ccc(SCC(=O)c2cc(C)c(OC(=S)N(C)C)c(C)c2)cc1	inactive
O=C(CSCc1ccc(Br)cc1)Nc1ccc(S(=O)(=O)N2CCCCCC2)cc1	inactive
O=C(Cn1cc(C(=O)c2cccs2)c2ccccc21)NCc1cccs1	39% (active)
Cc1cccc2cc(CN(Cc3nnnn3Cc3ccccc3)C3CCCC3)c(=O)[nH]c12	27% (active)
C/C(=N\NC(=S)Nc1ccc(C)cc1)c1cc2ccccc2o1	inactive
Clc1ccc(Cl)c(Oc2ccc(Oc3nc(Cl)ccc3Cl)cc2)n1	inactive
O=[N+]([O-])/C=C/c1ccc2c(ccn2Cc2ccccc2)c1	inactive

SMILES	inhibition
CCOC(=O)C(C)Sc1nc2ccccc2c(=O)n1CC1CCCCC1 (centres undefined)	40.5% (active)
CCCCCCCCCCOC(=O)Cn1c(COc2cccc(OC)c2)[n+](C)c2ccccc21	67% (active)
CN(C)S(=O)(=O)N1CCC(Oc2cccc(C(=O)NCCCC3CCCC3)c2)CC1	62% (active)
Cc1onc(-c2ccc(Cl)cc2)c1-c1ccnn1S(=O)(=O)c1ccc(Cl)cc1	inactive
O=C(NCc1ccco1)c1ccc(NS(=O)(=O)c2cccc([N+](=O)[O-])c2)cc1	inactive
COc1cc(Cl)c(C)cc1NC(=O)CSc1nnc(-c2ccco2)n1CC(C)C	41.5% (active)
CCOC(=O)N/N=C/c1cn(Cc2ccccc2Cl)c2ccccc12	inactive
Cc1cccc(NC(=O)N(Cc2cc3cc(C)cc(C)c3[nH]c2=O)CC2COCCO2)c1 (centres undefined)	inactive
O=C(Nc1ccc(Br)c2cccnc12)c1ccc(Cn2cc([N+](=O)[O-])cn2)o1	inactive
CCOC(=O)C1(CCOc2ccccc2)CCN(Cc2cc(OC)c(O)cc2Cl)CC1	inactive
O=c1cc(CN2CCN(c3cccc(Cl)c3)CC2)c2cc3c(cc2o1)CCCC3	inactive
Oc1ccc(/C=N/Nc2nc(-c3ccccc3F)nc3ccccc23)c(O)c1	inactive
CCOc1ccc2[nH]c(=O)c(CN(Cc3nnnn3CCc3ccccc3)CC3CCCO3)cc2c1 (centres undefined)	32% (active)
O=C(NCc1ccccc1)C1=C[C@@H](C2CCCCC2)C[C@@H](OCc2ccc(CO)cc2)O1	inactive
COc1ccccc1/C=C/C=N/n1c(-c2ccc(Cl)cc2Cl)n[nH]c1=S	inactive
C=CCc1cc(S(=O)(=O)c2ccc(O)c(CC=C)c2)ccc1O	69% (active)
Cc1c(C(=O)Nc2ccccn2)oc2ccc(Br)cc12	36% (active)
COc1ccc(OC)c(-c2csc(-c3cccs3)n2)c1	inactive
COc1ccc(OC)c(C(=O)c2coc3ccc(OC)cc23)c1	47% (active)
CCCOc1ccc2c3c(c(=O)oc2c1OCCC)CCC3	66.5% (active)
CC(C)CC(COCc1ccc(Cl)cc1)N1CCN(C(=O)c2ccc(C(F)(F)F)cc2)CCC1=O (centres undefined)	39.5% (active)
O=C(NCCCc1ccccc1)c1cc(COc2c(F)cccc2F)on1	inactive
O=C1CC(c2ccccc2)=NN1c1ccc([N+](=O)[O-])cc1	inactive
CSc1cccc(NC(=S)N(C(C)C)C(C)c2ccccn2)c1 (centres undefined)	66.5% (active)
